Results filed as inconclusive are left out. A number with no mark means an inactive call. Active and inactive are the calls of the source. The call rests on the fitted dose curve; in most records, active means well fitted inhibition curve with a large enough effect; inconclusive means small, poorly fitted or top-dose-only effect; inactive means flat fitted curve, though single readings scatter.
Target: Luciferin 4-monooxygenase (Photinus pyralis) (UniProt P08659)
Test: FLuc inhibitory activity for the follow-up compounds in a biochemical assay with Km concentrations of substrate and 500microM CoASH
Settings: purified FLuc, Km substrates + 500 uM CoASH, luminescence; series mostly up to 57.5 µM; activity change, negative = inhibition: at the top concentration
Source text: NCGC Assay Overview: Firefly (Photinus pyralis) luciferase is one of the most commonly used transcriptional reporters. It is considered one of the more dynamically responsive reporters - that is, responsive to changes in reporter transcription - as it requires no post-translational modifications and is enzymatically active directly after protein synthesis (Wood, 1998). With no endogenous expression in mammalian cells and without the requirement of external excitation, it offers very little background signal, thus generally providing excellent signal to background for most assays. Previous profiling work to determine the prevalence of compounds that affect FLuc enzymatic activity (PubChem AID 411) identified that ~3% of the MLSMR library (then at ~72K) inhibited FLuc. […] Of the compounds identified in this profile that inhibited FLuc, 151 compounds were selected for further analysis, in an effort to better understand their mode of inhibiting FLuc. The assay described here was to determine the activity of the compounds in an FLuc assay that contained KM concentrations of substrates and 500uM CoASH.
NCGC Assay Protocol Summary: Reagents: 50mM Tris acetate, pH 7.5; 10mM Mg acetate; 10uM D-luciferin (Sigma #L9504); 10uM ATP; 0.01% Tween-20; 0.05% BSA; 10nM P. pyralis luciferase (Sigma #L9506); 500 uM CoASH Control compounds used were two known firefly luciferase inhibitors (3-(5-(3-chlorophenyl)-1,2,4-oxadiazol-3-yl)benzoic acid and 5-(2-fluorophenyl)-3-phenyl-1,2,4-oxadiazole), and DMSO. Three microliters containing firefly luciferase substrates in buffer (final concentrations: 50mM Tris acetate, pH 7.5, 10mM Mg acetate, 0.01% Tween-20, 0.05% BSA, 10uM D-luciferin, 10uM ATP, and 500 uM CoASH) are dispensed into each well of a Greiner white, solid-bottom 1536-well format plate using a flying reagent dispenser (FRD). These assay plates were then treated with 23nL of compound or DMSO using a Kalypsys pin tool, which allows for delivery of a 12-point intraplate titration of each compound to the assay plate (quantitative HTS), with a final compound concentrations ranging from approximately ~60uM to 0.3nM. One microliter of firefly luciferase in 500mM Tris-acetate buffer was then delivered by FRD to each well for a final enzyme concentration of 10nM. Luciferase activity was then measured using a ViewLux CCD imager (PerkinElmer), with an average exposure time of 2-30 seconds (2X binning, medium/high gain).

Sequence of Luciferin 4-monooxygenase (Photinus pyralis) (P08659 whole entry, looked up): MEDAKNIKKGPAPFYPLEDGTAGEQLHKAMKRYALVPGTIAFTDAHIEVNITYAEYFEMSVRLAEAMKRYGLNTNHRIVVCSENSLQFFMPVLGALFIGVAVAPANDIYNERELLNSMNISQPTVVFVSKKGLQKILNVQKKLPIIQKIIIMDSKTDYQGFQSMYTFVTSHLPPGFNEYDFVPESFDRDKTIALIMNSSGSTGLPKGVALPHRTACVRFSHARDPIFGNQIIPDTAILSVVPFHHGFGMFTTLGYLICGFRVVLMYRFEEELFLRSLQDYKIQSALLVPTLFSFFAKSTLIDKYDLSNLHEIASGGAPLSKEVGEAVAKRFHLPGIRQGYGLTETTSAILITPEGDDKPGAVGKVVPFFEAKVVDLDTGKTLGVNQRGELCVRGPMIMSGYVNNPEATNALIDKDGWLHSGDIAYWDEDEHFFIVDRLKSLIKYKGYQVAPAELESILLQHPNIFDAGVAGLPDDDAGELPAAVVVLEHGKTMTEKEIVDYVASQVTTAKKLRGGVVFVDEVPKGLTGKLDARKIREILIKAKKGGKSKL

Row | SMILES | Potency | activity change, negative = inhibition [%]
1 | Nc1ccccc1C(=O)Nc1cccc(C(=O)O)c1 | 18.3 µM (active) | 
2 | Cc1cccc(C(=O)Nc2ccccc2C(=O)Nc2ccc(C(=O)O)cc2)c1 | 5.8 µM (active) | 
3 | O=C(Nc1ccccc1-c1nc2ccccc2s1)c1ccc(Br)o1 |  | -3.85
4 | Cc1ccc2nc(-c3ccc(N)cc3)sc2c1 | 0.0326 µM (active) | 
5 | NC(=O)Cc1ccc2sc(-c3ccccc3)nc2c1 | 1.63 µM (active) | 
6 | O=C(Nc1ccccc1C(=O)O)c1ccc(NC(=O)C2CCCCC2)cc1 | 5.17 µM (active) | 
7 | C/C(=N\NC(=O)c1ccccc1NC(=O)c1ccc(Cl)cc1)c1ccncc1 | 0.0046 µM (active) | 
8 | Cc1ccc(C(=O)Nc2cccc(C(=O)O)c2)cc1S(=O)(=O)N1CCCC1 | 5.17 µM (active) | 
9 | Nc1ccccc1-c1nc2ccccc2s1 | 3.26 µM (active) | 
10 | Cc1c(C)c2ccc(OCC(=O)Nc3ccccn3)c(C)c2oc1=O | 0.0041 µM (active) | 
11 | Cc1c(NC(=O)c2cc(-n3cnnc3)ccc2Cl)cccc1-c1nc2ccccc2s1 | 0.231 µM (active) | 
12 | CC(=O)Oc1ccc(C(=O)Nc2ccccc2C(=O)Nc2ccc(C(=O)O)cc2)cc1 | 1.46 µM (active) | 
13 | COc1ccc2nc(NC(=O)c3ccc([N+](=O)[O-])o3)sc2c1 | 1.16 µM (active) | 
14 | O=C(O)c1ccc(NC(=O)c2ccccc2NC(=O)c2ccccc2Cl)cc1 | 16.3 µM (active) | 
15 | Cc1ccc2sc(-c3ccc(NC(=O)c4cc(-n5cnnc5)ccc4Cl)cc3)nc2c1 | 1.63 µM (active) | 
16 | COc1ccc2nc(NC(=O)c3nc(S(=O)(=O)Cc4ccc(C)cc4)ncc3Cl)sc2c1 | 2.06 µM (active) | 
17 | CC(C)(C)C(=O)Nc1ccc(-c2nc3ccccc3s2)cc1 | 0.0103 µM (active) | 
18 | O=C(Nc1ccccc1C(=O)O)c1ccc(Cl)c(S(=O)(=O)N2CCOCC2)c1 | 5.8 µM (active) | 
19 | Cc1ccc(C(=O)Nc2cccc(C(=O)O)c2)cc1 | 3.66 µM (active) | 
20 | O=C(Nc1ccccc1C(=O)O)c1ccc(NC(=O)C2CCCO2)cc1 (stereo not given) | 5.8 µM (active) | 

Row | SMILES | Potency | activity change, negative = inhibition [%]
21 | Cc1ccc2nc(-c3ccc(NC(=O)CN4CCN(C(=O)c5ccco5)CC4)cc3)sc2c1 | 3.66 µM (active) | 
22 | COc1ccc2nc(NC(=O)CCc3ccc(OC)c(OC)c3)sc2c1 |  | -17.3
23 | COc1cc(OC)cc(C(=O)Nc2ccccc2-c2nc3ccccc3s2)c1 |  | -5.72
24 | Nc1ccc(-c2nc3ccc(C(=O)O)cc3s2)cc1 | 0.146 µM (active) | 
25 | O=C(Nc1ccccc1C(=O)O)c1ccc(NC(=O)C2CC2)cc1 | 0.73 µM (active) | 
26 | COc1ccc(C(=O)Nc2nc3ccc(OC)cc3s2)cc1 | 0.58 µM (active) | 
27 | COc1c(C)cccc1C(=O)Nc1ccc(-c2nc3ccccc3s2)c(Cl)c1 |  | -16.4
28 | CN(C)c1cccc(C(=O)Nc2ccc(-c3nc4ccccc4s3)cc2)c1 | 1.46 µM (active) | 
29 | O=C(O)c1cccc(NC(=O)c2ccccc2NC(=O)c2ccccc2F)c1 | 18.3 µM (active) | 
30 | Nc1cccc(-c2nc3ccc(N)cc3s2)c1 | 0.146 µM (active) | 
31 | O=C(O)c1ccc(NC(=O)c2ccccc2NC(=O)c2cccc(Br)c2)cc1 | 7.3 µM (active) | 
32 | COc1ccccc1C(=O)Nc1ccc(C(=O)Nc2ccccc2C(=O)O)cc1 | 20.6 µM (active) | 
33 | Cc1c(NS(C)(=O)=O)cccc1-c1nc2ccccc2s1 | 3.66 µM (active) | 
34 | O=C(Nc1ccccc1C(=O)O)c1cccc(NC(=O)c2ccco2)c1 | 6.51 µM (active) | 
35 | O=C(O)c1ccc(NC(=O)c2ccccc2NC(=O)c2ccccc2Br)cc1 | 16.3 µM (active) | 
36 | COc1ccc(-c2nc3ccccc3s2)cc1O | 0.0326 µM (active) | 
37 | COc1ccc(-c2nc3ccccc3s2)cc1NC(=O)c1ccc(F)cc1 |  | -19.4
38 | Nc1ccc(-c2nc3ccc(N)cc3s2)cc1 | 0.116 µM (active) | 
39 | CC(C)C(=O)Nc1cccc(C(=O)Nc2ccccc2C(=O)O)c1 | 7.3 µM (active) | 
40 | COc1ccc(C(=O)Nc2ccccc2-c2nc3ccccc3s2)c(OC)c1 |  | -9.63

From PubChem BioAssay AID602358 (National Center for Advancing Translational Sciences (NCATS), 2012)
